Targets with a hit are over-represented here; the source holds about 7,900 in all. About 0.6% of all pairs of compound and target were hits.
What follows are targets tested with CNc1nc(-c2ccc3c(N)n[nH]c3c2)cc(N2C[C@@H](C(=O)NC3CCCCC3)CC[C@H]2C)n1 (assay: log2 fold change, soluble protein after heating vs DMSO (PISA); higher = thermal stabilisation; K562 cells, 10 uM, 30 min; active = over 0.2 and 3.5 SD of the protein, either way, in both replicates (recomputed)).
Outline: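 Values are thermal stability changes relative to control samples and are taken from duplicates. They are stated as log2 fold changes. Before quantification by TMTpro 16plex LC-MS/MS with equalised channel sums, K562 cells at 2×10^6 cells/mL were treated with 10 μM compound for 30 min, heated in aliquots for 3 min across 48°C-58°C, pooled, extracted in PBS with 0.5% NP-40 at 4°C, and centrifuged at 21,000xg for 90 min to give the soluble supernatant.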

Chain of UniProt Q8N0X7 (Q8N0X7 whole entry, looked up): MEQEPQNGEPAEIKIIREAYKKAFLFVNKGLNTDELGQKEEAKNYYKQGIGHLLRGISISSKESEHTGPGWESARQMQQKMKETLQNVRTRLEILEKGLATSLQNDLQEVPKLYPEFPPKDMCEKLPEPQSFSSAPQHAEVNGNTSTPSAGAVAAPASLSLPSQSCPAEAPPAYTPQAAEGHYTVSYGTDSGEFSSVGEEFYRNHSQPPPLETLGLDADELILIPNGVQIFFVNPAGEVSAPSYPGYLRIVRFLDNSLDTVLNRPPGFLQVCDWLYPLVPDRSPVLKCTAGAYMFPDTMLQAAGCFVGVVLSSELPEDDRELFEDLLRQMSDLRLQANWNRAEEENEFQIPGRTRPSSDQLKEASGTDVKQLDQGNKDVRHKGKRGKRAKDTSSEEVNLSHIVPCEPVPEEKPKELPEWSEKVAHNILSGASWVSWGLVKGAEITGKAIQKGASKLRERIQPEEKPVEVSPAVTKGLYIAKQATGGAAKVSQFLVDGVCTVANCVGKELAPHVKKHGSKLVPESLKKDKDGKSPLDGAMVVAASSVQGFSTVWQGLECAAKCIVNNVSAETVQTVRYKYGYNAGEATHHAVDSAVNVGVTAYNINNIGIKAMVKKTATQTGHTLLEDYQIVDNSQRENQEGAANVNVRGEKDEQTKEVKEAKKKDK
Chain of UniProt Q9Y2H1 (Q9Y2H1 whole entry, looked up): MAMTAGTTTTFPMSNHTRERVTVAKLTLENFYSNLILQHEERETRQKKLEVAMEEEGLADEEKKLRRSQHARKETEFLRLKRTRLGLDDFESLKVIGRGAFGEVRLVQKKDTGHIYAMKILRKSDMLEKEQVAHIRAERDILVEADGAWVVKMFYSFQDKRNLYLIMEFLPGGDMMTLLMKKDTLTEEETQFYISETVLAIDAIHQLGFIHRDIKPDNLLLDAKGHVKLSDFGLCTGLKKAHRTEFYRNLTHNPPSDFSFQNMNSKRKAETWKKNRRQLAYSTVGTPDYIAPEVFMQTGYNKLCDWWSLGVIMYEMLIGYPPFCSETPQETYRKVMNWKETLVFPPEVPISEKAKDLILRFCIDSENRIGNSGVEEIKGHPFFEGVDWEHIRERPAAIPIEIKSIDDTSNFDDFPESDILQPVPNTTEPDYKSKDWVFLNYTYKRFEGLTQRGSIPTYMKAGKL
Chain of UniProt Q12824 (Q12824 whole entry, looked up): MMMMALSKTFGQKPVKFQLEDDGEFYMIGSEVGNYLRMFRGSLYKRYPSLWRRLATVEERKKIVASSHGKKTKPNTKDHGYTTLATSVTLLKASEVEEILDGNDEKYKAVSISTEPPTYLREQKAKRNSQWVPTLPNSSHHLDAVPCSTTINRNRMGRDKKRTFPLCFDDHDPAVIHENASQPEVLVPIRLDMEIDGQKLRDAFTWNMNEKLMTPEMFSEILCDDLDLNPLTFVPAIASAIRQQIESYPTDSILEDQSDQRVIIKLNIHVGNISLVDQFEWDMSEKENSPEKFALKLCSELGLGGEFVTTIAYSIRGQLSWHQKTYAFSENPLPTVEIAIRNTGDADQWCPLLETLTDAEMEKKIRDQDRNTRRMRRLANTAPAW
Chain of UniProt Q9Y5J6 (Q9Y5J6 whole entry, looked up): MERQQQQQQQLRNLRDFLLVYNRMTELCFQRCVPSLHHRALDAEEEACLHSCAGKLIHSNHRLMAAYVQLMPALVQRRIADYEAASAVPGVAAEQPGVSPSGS
Chain of UniProt Q9NRS6 (Q9NRS6 whole entry, looked up): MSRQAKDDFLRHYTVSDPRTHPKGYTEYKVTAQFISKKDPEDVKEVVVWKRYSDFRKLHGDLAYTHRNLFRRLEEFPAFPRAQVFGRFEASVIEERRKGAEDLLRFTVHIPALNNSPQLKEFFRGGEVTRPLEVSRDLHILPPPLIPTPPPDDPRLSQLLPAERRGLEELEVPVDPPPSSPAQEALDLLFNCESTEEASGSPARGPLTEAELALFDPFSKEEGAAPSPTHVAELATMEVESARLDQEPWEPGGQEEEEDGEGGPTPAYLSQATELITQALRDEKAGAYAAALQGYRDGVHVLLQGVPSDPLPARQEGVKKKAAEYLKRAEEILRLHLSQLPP
Chain of UniProt Q6PCB7 (Q6PCB7 whole entry, looked up): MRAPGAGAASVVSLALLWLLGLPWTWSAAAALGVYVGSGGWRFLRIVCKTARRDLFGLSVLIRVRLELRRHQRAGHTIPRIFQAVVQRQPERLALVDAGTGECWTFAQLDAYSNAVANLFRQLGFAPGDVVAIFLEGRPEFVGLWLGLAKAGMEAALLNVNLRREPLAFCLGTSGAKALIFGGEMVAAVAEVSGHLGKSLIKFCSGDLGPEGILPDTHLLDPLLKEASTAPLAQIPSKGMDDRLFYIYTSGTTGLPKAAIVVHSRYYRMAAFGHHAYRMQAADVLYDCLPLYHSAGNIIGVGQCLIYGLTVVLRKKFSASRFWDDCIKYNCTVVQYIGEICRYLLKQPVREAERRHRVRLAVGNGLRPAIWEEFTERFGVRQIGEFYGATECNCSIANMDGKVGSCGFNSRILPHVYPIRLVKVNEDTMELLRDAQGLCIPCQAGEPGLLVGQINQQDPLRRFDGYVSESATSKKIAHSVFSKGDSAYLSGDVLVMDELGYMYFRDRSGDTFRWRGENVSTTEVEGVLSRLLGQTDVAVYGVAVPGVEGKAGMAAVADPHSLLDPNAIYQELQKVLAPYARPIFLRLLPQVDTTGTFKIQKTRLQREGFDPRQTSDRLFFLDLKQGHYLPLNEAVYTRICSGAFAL
Chain of UniProt Q6YHU6 (Q6YHU6 whole entry, looked up): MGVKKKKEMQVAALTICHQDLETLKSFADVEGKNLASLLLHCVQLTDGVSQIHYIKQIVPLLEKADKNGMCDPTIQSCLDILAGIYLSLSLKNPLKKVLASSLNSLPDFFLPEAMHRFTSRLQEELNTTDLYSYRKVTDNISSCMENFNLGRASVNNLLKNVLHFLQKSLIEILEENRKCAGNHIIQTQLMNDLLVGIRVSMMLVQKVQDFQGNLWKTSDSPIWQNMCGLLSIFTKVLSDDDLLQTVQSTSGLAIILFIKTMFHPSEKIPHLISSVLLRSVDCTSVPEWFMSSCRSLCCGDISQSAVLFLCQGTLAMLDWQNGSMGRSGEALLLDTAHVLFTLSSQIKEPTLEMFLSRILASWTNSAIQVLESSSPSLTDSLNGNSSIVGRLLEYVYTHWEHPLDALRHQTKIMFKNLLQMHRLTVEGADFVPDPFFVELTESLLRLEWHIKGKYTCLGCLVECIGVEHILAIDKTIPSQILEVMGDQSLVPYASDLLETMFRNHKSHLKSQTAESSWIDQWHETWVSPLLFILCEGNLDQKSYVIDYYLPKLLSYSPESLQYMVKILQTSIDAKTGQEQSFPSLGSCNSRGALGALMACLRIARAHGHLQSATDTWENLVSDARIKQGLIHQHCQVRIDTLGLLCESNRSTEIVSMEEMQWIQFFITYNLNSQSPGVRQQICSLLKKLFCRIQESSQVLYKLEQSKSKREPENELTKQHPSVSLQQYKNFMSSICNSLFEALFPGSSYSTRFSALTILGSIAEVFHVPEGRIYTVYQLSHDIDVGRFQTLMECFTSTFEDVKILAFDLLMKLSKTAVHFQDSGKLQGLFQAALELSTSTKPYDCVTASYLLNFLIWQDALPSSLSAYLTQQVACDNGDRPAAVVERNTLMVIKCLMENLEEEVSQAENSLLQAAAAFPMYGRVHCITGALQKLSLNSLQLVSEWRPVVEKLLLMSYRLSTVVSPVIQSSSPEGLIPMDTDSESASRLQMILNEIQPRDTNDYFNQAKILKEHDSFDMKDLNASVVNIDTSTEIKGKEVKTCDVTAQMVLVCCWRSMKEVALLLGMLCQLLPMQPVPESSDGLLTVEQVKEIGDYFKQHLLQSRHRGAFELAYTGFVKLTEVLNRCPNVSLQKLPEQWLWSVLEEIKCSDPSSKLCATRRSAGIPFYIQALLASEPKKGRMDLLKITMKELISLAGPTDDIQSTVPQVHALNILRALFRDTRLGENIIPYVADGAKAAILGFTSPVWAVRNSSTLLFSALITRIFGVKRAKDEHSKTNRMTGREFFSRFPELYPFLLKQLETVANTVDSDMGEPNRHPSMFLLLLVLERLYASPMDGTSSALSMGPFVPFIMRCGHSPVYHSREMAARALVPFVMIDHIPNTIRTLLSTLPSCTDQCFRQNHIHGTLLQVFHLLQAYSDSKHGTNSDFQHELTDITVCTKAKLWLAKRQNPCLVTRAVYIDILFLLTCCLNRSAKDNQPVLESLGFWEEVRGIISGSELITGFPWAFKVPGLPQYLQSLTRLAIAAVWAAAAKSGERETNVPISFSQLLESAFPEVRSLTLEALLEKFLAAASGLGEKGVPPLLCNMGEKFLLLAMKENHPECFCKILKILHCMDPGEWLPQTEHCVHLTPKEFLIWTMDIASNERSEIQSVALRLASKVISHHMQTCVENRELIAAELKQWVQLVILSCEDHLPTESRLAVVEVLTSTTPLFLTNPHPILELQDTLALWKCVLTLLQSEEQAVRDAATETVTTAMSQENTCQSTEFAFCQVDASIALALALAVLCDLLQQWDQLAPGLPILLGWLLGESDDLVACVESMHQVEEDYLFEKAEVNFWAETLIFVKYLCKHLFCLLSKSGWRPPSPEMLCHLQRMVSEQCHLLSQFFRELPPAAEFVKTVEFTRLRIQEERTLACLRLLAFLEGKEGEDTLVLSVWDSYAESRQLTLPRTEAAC
Chain of UniProt Q8N5G0 (Q8N5G0 whole entry, looked up): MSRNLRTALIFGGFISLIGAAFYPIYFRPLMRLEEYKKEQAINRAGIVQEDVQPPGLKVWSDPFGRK
Chain of UniProt Q969X1 (Q969X1 whole entry, looked up): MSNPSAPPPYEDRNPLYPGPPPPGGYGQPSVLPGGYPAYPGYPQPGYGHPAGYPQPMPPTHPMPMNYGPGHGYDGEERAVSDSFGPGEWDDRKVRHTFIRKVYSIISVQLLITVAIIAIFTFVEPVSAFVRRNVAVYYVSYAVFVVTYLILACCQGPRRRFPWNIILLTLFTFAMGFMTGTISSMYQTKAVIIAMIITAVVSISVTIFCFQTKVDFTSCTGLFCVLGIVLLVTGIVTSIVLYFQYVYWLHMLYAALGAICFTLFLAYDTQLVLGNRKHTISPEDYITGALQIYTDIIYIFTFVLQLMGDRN

log2 fold change, inactive:
SLC44A2 isoform 2 (UniProt Q8IWA5) 0.043
STK38L (UniProt Q9Y2H1) 0.024
SLC35F6 (UniProt Q8N357) -0.247
SLC27A1 (UniProt Q6PCB7) 0.146
SRSF6 (UniProt Q13247) -0.113
TATDN2 (UniProt Q93075) 0
TENT5C (UniProt Q5VWP2) -0.071
TMBIM1 (UniProt Q969X1) -0.097
SNRNP40 (UniProt Q96DI7) -0.03
SPART (UniProt Q8N0X7) -0.032
SRSF4 (UniProt Q08170) 0.013
SMDT1 (UniProt Q9H4I9) -0.064
SNX1 (UniProt Q13596) 0.028
THADA (UniProt Q6YHU6) 0.047
SMARCB1 (UniProt Q12824) -0.009
TACC2 (UniProt O95359) -0.105
SRFBP1 (UniProt Q8NEF9) -0.15
SYNE1 (UniProt Q8NF91) 0.045
STARD3 (UniProt Q14849) 0.028
SNX15 (UniProt Q9NRS6) -0.043
SRCAP (UniProt Q6ZRS2) -0.028
THYN1 (UniProt Q9P016) 0.072
SURF2 (UniProt Q15527) -0.059
TANGO6 (UniProt Q9C0B7) 0.037
SPCS2 (UniProt Q15005) 0.038
STAM2 (UniProt O75886) -0.02
SP100 isoform 4 (UniProt P23497) -0.092
TM7SF3 (UniProt Q9NS93) -0.011
TIMM10B (UniProt Q9Y5J6) -0.106
TLK1 (UniProt Q9UKI8) -0.002
SLC30A7 (UniProt Q8NEW0) -0.026
TAF6L (UniProt Q9Y6J9) 0.035
SLC35B1 isoform 2 (UniProt P78383) 0.011
STX7 (UniProt O15400) -0.014
TARS2 (UniProt Q9BW92) -0.098
SUPT5H (UniProt O00267) 0.039
SMIM20 isoform 2 (UniProt Q8N5G0) -0.094
TANK (UniProt Q92844) 0.052
